Hit rate of the full screen: of about 2,100 compounds, about 1,100 (52%) were called active. Inconclusive results (about 29%) are left out. So high a share suggests a set chosen from earlier hits. The list shows a part of the results. Unmarked numbers belong to inactive results. Calls come from the whole dose curve; as a rule, active = well fitted inhibition curve with a large enough effect; inconclusive = small, poorly fitted or top-dose-only effect; inactive = no such curve, though single readings can be large or run the other way.
molecular target: DNA dC->dU-editing enzyme APOBEC-3F (Homo sapiens) (UniProt Q8IUX4); assay: qHTS for inhibitors of Vif-A3F interactions: Cherry picks counterscreen; details: HeLa A3F-eYFP/Vif cells, eYFP fluorescence, 24 h; series mostly up to 46.1 µM; activity, negative = inhibitor: at the top concentration; note: nearly all actives have a fitted effect of over 65% in size
Sequence (Q8IUX4 whole entry, looked up): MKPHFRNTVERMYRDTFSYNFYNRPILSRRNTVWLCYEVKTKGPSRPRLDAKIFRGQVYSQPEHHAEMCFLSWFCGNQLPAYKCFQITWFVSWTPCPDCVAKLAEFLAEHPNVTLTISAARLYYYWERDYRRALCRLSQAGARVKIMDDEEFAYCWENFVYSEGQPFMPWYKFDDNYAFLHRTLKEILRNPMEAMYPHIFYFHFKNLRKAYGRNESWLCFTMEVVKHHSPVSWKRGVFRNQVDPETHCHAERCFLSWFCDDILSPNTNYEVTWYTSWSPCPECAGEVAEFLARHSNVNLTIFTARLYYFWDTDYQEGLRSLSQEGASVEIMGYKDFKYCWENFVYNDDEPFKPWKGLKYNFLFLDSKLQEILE
In short: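 Rescue of Vif-driven A3F-eYFP degradation read as cellular eYFP fluorescence after 24 h compound exposure (several concentrations) in stable HeLa cells; MG132 (2 mM stock) as positive control.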
% is set by controls: 0 for no effect and ±100 for the full control effect; potency is the fitted concentration of half-maximal effect.

| Structure (SMILES) | Potency | activity, negative = inhibitor [%] |
| --- | --- | --- |
| COc1cc(OC)c(/C=C2\SC(=O)N(CC(=O)Nc3ccccc3F)C2=O)c(OC)c1 | 12.5 µM (active) |  |
| Cc1cc(C)c(S(=O)(=O)Oc2ccccc2[N+](=O)[O-])c(C)c1 | 6.27 µM (active) |  |
| N#Cc1c(C(F)(F)F)cc(-c2cccs2)nc1SCC(=O)Nc1cccc(Cl)c1 |  | -0.0178 |
| CCn1c(O)c(/C=N/N=C/c2ccc(OC)cc2)c2cc(C3=NNC(=O)CC3)ccc21 | 6.51 µM (active) |  |
| COc1ccc(-c2coc3cc4oc(=O)cc(-c5ccccc5)c4cc23)cc1F | 1.98 µM (active) |  |
| COc1cc(CNCCSc2nnnn2C)ccc1OCc1c(F)cccc1Cl |  | 4.43 |
| c1ccc2c(c1)Cc1cc3ccccc3nc1-2 | 9.2 µM (active) |  |
| COc1ccc(OC)c(NC(=O)Cn2cnc3onc(-c4ccc(Cl)cc4)c3c2=O)c1 |  | -16.2 |
| CC(C)n1cnc2c(NCc3ccccc3)cc(N[C@H](C)CO)cc21 | 14 µM (active) |  |
| Cc1ccc(NC(=O)CSc2n[nH]c(-c3ccccn3)n2)cc1 |  | -13.6 |
| Cc1nc2cc(NC(=O)CSc3nc4c(C)cccc4cc3C#N)ccc2s1 | 13 µM (active) |  |
| COc1ccccc1-c1c(C#N)c(N)nc2c1CCc1ccccc1-2 | 3.14 µM (active) |  |
| CC(=O)n1c2ccccc2c2nc3ccccc3nc21 | 5.8 µM (active) |  |
| CC1Sc2ccc(C(=O)NCc3ccccn3)cc2NC1=O (stereo unspecified) |  | -1.52 |
| CCC(C)n1c(NC(=O)c2ccccc2)c(C#N)c2nc3ccccc3nc21 (stereo unspecified) | 18.4 µM (active) |  |
| N#C/C(=C\c1ccc([N+](=O)[O-])o1)c1nc2ccccc2[nH]1 | 8.2 µM (active) |  |
| Cc1cc(=O)oc2cc(OCC(=O)N3c4ccccc4CC3C)ccc12 (stereo unspecified) | 3.53 µM (active) |  |
| COc1ccc(NC(=O)/C(C#N)=C\C=C\c2ccco2)cc1 | 7.04 µM (active) |  |
| O=C(NC(=S)Nc1c(Cl)cc(Cl)cc1Cl)c1ccccc1 |  | 0.68 |
| CCOc1ccc(NC(=O)Cn2c(=O)n(Cc3ccc(C(=O)NCc4ccc(C)cc4)cc3)c(=O)c3ccccc32)cc1 | 14.6 µM (active) |  |
| O=C1NC(c2ccccc2Br)=N/C1=C\c1ccco1 |  | -3.88 |

| Structure (SMILES) | Potency | activity, negative = inhibitor [%] |
| --- | --- | --- |
| Fc1cccc(F)c1/C=N/NC(=S)Nc1cccnc1 |  | 4.36 |
| COCCN1C(=O)/C(=C/c2ccc(N3CCCC3)cc2)SC1=S | 5.17 µM (active) |  |
| CC[n+]1c(/C=C/Nc2ccccc2)oc2ccc(OC)cc21 | 16.4 µM (active) |  |
| CCOC(=O)Cn1c(=O)c(-c2cc(Br)ccc2N)nc2ccccc21 | 11.6 µM (active) |  |
| O=C1c2cccc3c([N+](=O)[O-])ccc(c23)C(=O)N1c1ccccn1 |  | 18.3 |
| C=CCNC(=S)N/N=C/c1ccc(C)cc1C |  | -7.51 |
| CNc1cncc(-c2cc(C)c(O)c(C)c2)n1 | 4.44 µM (active) |  |
| Cn1cccc1/C=C1\SC(=Nc2cccc(O)c2)NC1=O | 17.7 µM (active) |  |
| COc1ccc(C(=O)c2ccc(OC)c(OC)c2OC)cc1 | 6.27 µM (active) |  |
| Cc1cc(Br)ccc1SCC(=O)OC/C(O)=C(\C#N)c1nc2ccccc2[nH]1 |  | -16.4 |
| Cn1c(N)c(-c2ccccc2)c2ccc([N+](=O)[O-])cc2c1=O | 14 µM (active) |  |
| CCOC(=O)c1sc(NC(=S)NC(=O)c2ccco2)nc1C |  | 1.21 |
| CC1(C)Cc2nc3sc4c(SCC(=O)NCc5ccco5)ncnc4c3cc2CO1 | 5.59 µM (active) |  |
| CCCCN(C(=O)c1ccc([N+](=O)[O-])s1)c1c(N)n(CCCC)c(=O)[nH]c1=O |  | -5.21 |
| CN1C(=O)c2cccc(NCCCN3C(=O)c4ccccc4C3=O)c2C1=O | 18.4 µM (active) |  |
| COc1ccc2nc3sc(C(=O)Nc4cc(Cl)c(OC)cc4OC)cc3cc2c1 | 4.11 µM (active) |  |
| CO/N=C\CC(=O)Nc1ccc(Cl)c(Cl)c1 | 9.94 µM (active) |  |
| CC(=O)Nc1ccc2c(c1)Cc1ccc(Cl)cc1-2 |  | -0.691 |
| CCc1ccc(NC(=O)/C(C#N)=C/c2cc3ccc(C)cc3nc2N2CCOCC2)cc1 | 23.1 µM (active) |  |
| COc1ccc(/C=c2\s/c(=C/C(=O)c3ccc(C)cc3)[nH]c2=O)c(OC)c1 | 18.4 µM (active) |  |
| C/C(=N\NC(=S)NCc1ccccc1)c1cccs1 |  | 0.839 |

| Structure (SMILES) | Potency | activity, negative = inhibitor [%] |
| --- | --- | --- |
| Cc1ccc(S(=O)(=O)Nc2cc(-c3nn(C)c(=O)c4ccccc34)ccc2N2CCOCC2)cc1 | 12.5 µM (active) |  |
| O=C1N/C(=C\c2ccccc2)c2ccccc21 | 1.58 µM (active) |  |
| C=CCNC(=S)N/N=C(\C)c1ccc(OC)cc1 |  | -23.5 |
| O=C(/C=C/c1ccncc1)c1cc(Cl)ccc1O |  | -16.9 |
| COc1ccc2c(c1)/C(=C/c1cc(OC)c(OC)c(OC)c1)C(=O)N2 | 2.23 µM (active) |  |
| O=C1CC(c2ccccc2)Cc2[nH]c(=O)c(-c3nc(-c4cccc(Cl)c4)cs3)cc21 (stereo unspecified) | 4.11 µM (active) |  |
| Cc1cc(NC(=O)CSc2nc3c(C)cccc3cc2C#N)no1 | 6.51 µM (active) |  |
| Cc1nc2c3cc(F)ccc3n(Cc3ccccc3F)c2s1 | 12.5 µM (active) |  |
| O=C(COc1ccc(C(=O)c2ccccc2)cc1)NCc1ccc(F)cc1 | 1.98 µM (active) |  |
| Cc1ccc(/C=C2/CNC/C(=C/c3ccc(C)cc3)C2=O)cc1 | 9.94 µM (active) |  |
| Oc1sc(C=Nc2ccc(F)cc2)c2ccccc12 | 20.6 µM (active) |  |
| CCC(C)Sc1cc(-c2nc3ccccn3c2NC2CCCCC2)ccc1OC (stereo unspecified) |  | -26.4 |
| CCOc1cc(-c2nnc(SCC(=O)NCc3ccccc3)nc2-c2ccc(OC)c(OCC)c2)ccc1OC | 2.31 µM (active) |  |
| COc1ccc(Nc2nc3cc(C)ccc3cc2C#N)cc1 | 14.6 µM (active) |  |
| COc1cc(OC)c(C2Nc3cccc4cccc(c34)N2)c(OC)c1 |  | -0.514 |
| COc1ccc(C(C)(O)c2nc(-c3ccccc3OC)cs2)cc1 (stereo unspecified) | 12.5 µM (active) |  |
| COc1cccc(C(=O)Nc2ccc(N3CCCC3)cc2)c1 | 5.59 µM (active) |  |
| COc1ccc(C(=O)Nc2cc(C(C)=O)c(/C=C/N(C)C)oc2=O)cc1 | 12.5 µM (active) |  |
| COc1cc(OC)cc(C(=O)Nc2ccc(N3CCN(C(=O)c4cccs4)CC3)cc2)c1 | 7.9 µM (active) |  |
